In the library only some 27% were active in any assay of this set; here they are far more common.
Cav32 inh = human Cav3.2 channel inhibition, primary screen. 100,000 compounds, 4% hits. O95180. B-score at 10 µM. AID 449739. Cav3.2-expressing cells, Fluo-4 calcium fluorescence FDSS; active compounds read low;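 active means single-dose well whose peak fluorescence ratio is a statistical outlier from its plate by either plate-standardised score or position-corrected B-score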
CYP2C19 act = cytochrome P450 2C19 (human) activation. 96,000 tested, under 10 active. activation factor at 5 µM. AID 1025. recombinant CYP2C19, luciferin-H EGE luminescence; active compounds read high; 0 = fully inhibited enzyme, 1 = untreated enzyme;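 active means activation factor of at least 2 at 5 µM in the primary screen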;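 further: 0 = wells with 2.5 mM tranylcypromine and 1 = vehicle-only wells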
Target sequence (P33261 whole entry, looked up): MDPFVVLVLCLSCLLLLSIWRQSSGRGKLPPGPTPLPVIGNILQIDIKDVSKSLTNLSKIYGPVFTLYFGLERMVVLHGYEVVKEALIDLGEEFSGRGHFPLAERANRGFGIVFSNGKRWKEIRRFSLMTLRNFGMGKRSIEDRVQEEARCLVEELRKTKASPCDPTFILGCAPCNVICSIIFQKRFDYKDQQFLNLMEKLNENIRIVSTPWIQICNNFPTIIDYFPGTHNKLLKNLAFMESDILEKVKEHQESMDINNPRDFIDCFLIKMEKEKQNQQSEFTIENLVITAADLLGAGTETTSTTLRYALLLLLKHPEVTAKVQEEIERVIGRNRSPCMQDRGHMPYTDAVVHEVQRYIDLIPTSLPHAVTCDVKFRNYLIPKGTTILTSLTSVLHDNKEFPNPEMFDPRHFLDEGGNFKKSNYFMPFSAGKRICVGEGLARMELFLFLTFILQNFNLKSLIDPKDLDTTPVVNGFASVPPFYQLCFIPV
CYP2C9 activ = activators of human CYP2C9 | P11712 | recombinant CYP2C9, luciferin-H conversion, luminescence; active compounds read high; factor 1 = untreated enzyme, 0 = blocked | activation factor at 5 µM | 96,000 compounds, 1.4% hits;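 active means activation factor of 2 or more for CYP2C9 at a 5 µM dose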;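 further: 0 = sulfaphenazole-blocked wells and 1 = vehicle-only wells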
CYP2C9 inh = blocks human cytochrome P450 2C9; CYP2C9 Supersomes, luciferin-H conversion, luminescence; inhibition, % at 5 µM; 96,000 compounds, 20% hits; AID 777;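 active means blocking of liver enzyme CYP2C9 beyond about 50% at 5 µM, limit read from the data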
CYP2C19 inhib = blocks human cytochrome P450 2C19. P33261. CYP2C19 Supersomes, luciferin-H EGE luminescence, 30 min. inhibition, % at 5 µM. 96,000 compounds, 21% hits. AID 778;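 active means CYP2C19 inhibition above a set limit at 5 µM in the primary screen, cut at about 50% in these data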;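 further: plate controls were negative control wells for no effect and 2.5 mM tranylcypromine positive control for full effect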
* hit, by the source's call.

Results for O=C(O)CC[C@@H](C(=O)O)N1C(=O)c2ccccc2C1=O ?
Cav32 inh: 1.41

Results for O=c1cc(CN2CCOCC2)c2c(ccc3ccccc32)o1 ?
Cav32 inh: -0.375; CYP2C19 act: 0.9; CYP2C9 activ: 0.9; CYP2C9 inh: 10.0; CYP2C19 inhib: 13.7

How did CC(=O)Nc1cccc(OCC(=O)Nc2ccc(F)cc2)c1 do in these assays?
CYP2C19 act: 0.3; CYP2C9 activ: 1.3; CYP2C9 inh: -33.0; CYP2C19 inhib: 68.5*

What do the screens show for `CC(C)CC(COCc1cccc(Cl)c1)N1CCN(C(=O)c2ccc(C(F)(F)F)cc2)CCC1=O` (stereo unspecified)?
Cav32 inh: -0.655

Results for CCN(CC)C(=O)CSc1nnc(COc2ccccc2)n1CC ?
Cav32 inh: 0.46; CYP2C19 act: 0.7; CYP2C9 activ: 0.9; CYP2C9 inh: 13.6; CYP2C19 inhib: 27.9

Results for CCc1ccc(NC(=O)CCc2nc3cccnc3n2Cc2ccc(OC)cc2)cc1 ?
Cav32 inh: -6.91*; CYP2C19 act: 0.6; CYP2C9 activ: 0.6; CYP2C9 inh: 38.9; CYP2C19 inhib: 43.1

Results for Cc1cc2oc(=O)cc(CSc3nc(N)cc(N)n3)c2cc1C ?
Cav32 inh: -0.0153; CYP2C19 act: 0.9; CYP2C9 activ: 1.4; CYP2C9 inh: -44.3; CYP2C19 inhib: 7.1

What do the screens show for `O=C(NCc1ccco1)C1CCN(S(=O)(=O)Cc2ccccc2)CC1`?
Cav32 inh: 0.426

How did C/C(CC(=O)NCc1ccco1)=N\NC(=O)Cc1cccc2ccccc12 do in these assays?
Cav32 inh: 0.49; CYP2C19 act: 0.9; CYP2C9 activ: 1; CYP2C9 inh: -0.6; CYP2C19 inhib: 7.8

How did CCN(CC)c1ncc(C)c(=O)[nH]1 do in these assays?
Cav32 inh: -0.383; CYP2C19 act: 1; CYP2C9 activ: 1.1; CYP2C9 inh: -7.2; CYP2C19 inhib: -2.5

Results for CCOc1cc(CO)cc(Br)c1OCC(=O)O ?
Cav32 inh: -0.0138

Results for CSc1cccc(NC(=O)CN(c2cc(C)ccc2C)S(C)(=O)=O)c1 ?
Cav32 inh: -5.76*; CYP2C19 act: 0.2; CYP2C9 activ: 0.4; CYP2C9 inh: 55.7*; CYP2C19 inhib: 84.8*

Results for CCCS(=O)(=O)c1nnnn1-c1cccc(OC)c1 ?
Cav32 inh: 1.41; CYP2C19 act: 0.6; CYP2C9 activ: 1.1; CYP2C9 inh: -11.5; CYP2C19 inhib: 36.9

Results for Cc1cc(NS(=O)(=O)c2ccc(-c3ccccc3)cc2)no1 ?
Cav32 inh: -1.05; CYP2C19 act: 0.9; CYP2C9 activ: 0.1; CYP2C9 inh: 87.9*; CYP2C19 inhib: 13.3

What do the screens show for `Cc1cc(C)c(S(=O)(=O)c2ccccc2C)c(Cl)n1`?
Cav32 inh: -0.417; CYP2C19 act: 0.3; CYP2C9 activ: 3.6*; CYP2C9 inh: -255.8; CYP2C19 inhib: 66.0*

Results for COc1ccc(OCC(=O)Nc2cccc(C(C)=O)c2)cc1 ?
CYP2C19 act: 0.3; CYP2C9 activ: 0.5; CYP2C9 inh: 50.7*; CYP2C19 inhib: 66.8*

Results for CC(C)(C)C(=O)CC1(O)C(=O)N(Cc2ccc(Cl)cc2)c2ccccc21 (stereo unspecified) ?
Cav32 inh: -0.707; CYP2C19 act: 0.5; CYP2C9 activ: 0.6; CYP2C9 inh: 41.6; CYP2C19 inhib: 45.5

What do the screens show for `Oc1ccc(-c2nc3ccccn3c2NCc2ccc3c(c2)OCO3)cc1`?
CYP2C19 act: 0.3; CYP2C9 activ: 1; CYP2C9 inh: -4.3; CYP2C19 inhib: 68.2*

How did CCOc1ccc(NS(=O)(=O)c2ccc3[nH]c(=O)oc3c2)cc1 do in these assays?
CYP2C19 act: 0.1; CYP2C9 activ: 0.1; CYP2C9 inh: 87.3*; CYP2C19 inhib: 88.1*

What do the screens show for `Cc1cc(N2CCC(C)CC2)nc2cccc(O)c12`?
Cav32 inh: -2.23; CYP2C19 act: 0.8; CYP2C9 activ: 3*; CYP2C9 inh: -204.7; CYP2C19 inhib: 23.3

How did O=C(COC(=O)c1c2c(nc3ccccc13)CCCC2)Nc1ccc2c(c1)OCO2 do in these assays?
Cav32 inh: -2.52; CYP2C19 act: 0.2; CYP2C9 activ: 0.2; CYP2C9 inh: 77.3*; CYP2C19 inhib: 75.9*

Source: PubChem
